Data on 47 sequences can be found in article PMC7819943, “Rice protein-binding microarrays: a tool to detect cis-acting elements near promoter regions in rice”.

In all, about 68,000 sequences were measured (“fluorescence intensity (a.u.)”: median about 9,100, highest 2% from about 16,000 on). The sample as a whole holds a higher share of the highest values than the screen did.

The target of this assay is OsWRKY34 (Oryza sativa, UniProt Q0JBA9 1-250). Put plainly: protein-binding microarray (RPBM); PBS, 2% BSA, 51.3 ng/ul salmon testes DNA, 50 uM zinc acetate, 200 nM TF, 25 C, 1 h; high values mean tight binding. Conditions: protein: recombinant; tags: N-terminal polyhistidine and DsRed monomer fusion (pET32a); label: CyDye5-dUTP incorporated in the synthesized complementary strand; 3' TTTTT single-stranded linker to array surface; dsDNA, one strand shown. In a few lines: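 Ni–NTA purification followed expression in E. coli BL21-CodonPlus of transcription factors fused N-terminally to a polyhistidine tag and DsRed. At 200 nM in PBS with 2% BSA, salmon testes DNA and 50 µM zinc acetate, the protein was incubated for 1 h at 25 °C with a custom Agilent array that had been primer-extended with Cy5-dUTP and blocked with 2% BSA. After washing, the array was read on an Axon 4000B scanner. The binding signal is per-feature fluorescence intensity in arbitrary units.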
Chain of OsWRKY34 (Q0JBA9 entry or part of it): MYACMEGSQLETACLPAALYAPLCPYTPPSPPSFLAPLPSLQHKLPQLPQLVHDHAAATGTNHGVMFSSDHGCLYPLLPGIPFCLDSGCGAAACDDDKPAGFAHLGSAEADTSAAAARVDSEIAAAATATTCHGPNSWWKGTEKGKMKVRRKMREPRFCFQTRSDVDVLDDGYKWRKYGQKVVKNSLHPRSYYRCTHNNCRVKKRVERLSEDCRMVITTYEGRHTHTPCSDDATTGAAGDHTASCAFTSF
Consider “GCCTACTCCTACTTGTACATACTTGCTTTTTTTTTTTTTCCGGAGTCACCTAGTGCAG”, for which the binding signal was 17500 fluorescence intensity (a.u.).
To “GACGCCGTTGACTTTTTATCACATATTTGACCGTTCGTCTCGGAGTCACCTAGTGCAG” belongs 20400 fluorescence intensity (a.u.); to “TCTTCTTCTTGTTGTTCTTGTTCTTTCTTCTTCCCCTTTTCGGAGTCACCTAGTGCAG”, 18800 fluorescence intensity (a.u.).
Consider “CACGTCGCCTCGTTTCTTGCCTCGCCGCTCGTCACTCGGCCGGAGTCACCTAGTGCAG”, for which the binding signal is 9810 fluorescence intensity (a.u.).
To “ATTCAAATTTGTCAAACATTGTTTTCTTCTCTTTCATATCCGGAGTCACCTAGTGCAG” belongs 8650 fluorescence intensity (a.u.); to “TAAAATTCTGTTCCGCCGCGTTTGCCCTCGTCAACTAATCCGGAGTCACCTAGTGCAG”, 9750 fluorescence intensity (a.u.); to “AACTCACTCTCGCGTTCGCGTCGTCTCCGGCCTTTTCTTGCGGAGTCACCTAGTGCAG”, 8870 fluorescence intensity (a.u.).
The value for “TTCCTGGTTGCTTCTTTTGCAGTTTTTTTTTTCCCTTCCTCGGAGTCACCTAGTGCAG” was 10100 fluorescence intensity (a.u.); that for “AGCATATCAGCCACTCTTTCTTCTTTGTCTTTATCAACTCCGGAGTCACCTAGTGCAG” was 8250 fluorescence intensity (a.u.); that for “GACGCTGTTGACTTTTTCTCACATGTTTGACCATTCGTCTCGGAGTCACCTAGTGCAG” was 28900 fluorescence intensity (a.u.).
To “GGAGGGTGGGGTAGGAGAGGATGCGGCGGGCGCCATGGCTCGGAGTCACCTAGTGCAG” belongs 8590 fluorescence intensity (a.u.).
“CCTCCGCTCCTAAATATTTGACACCGCTGACTTTTTAAAACGGAGTCACCTAGTGCAG”: the binding signal was 11100 fluorescence intensity (a.u.).
To “ATTTTCCTTGATTTTTTTTGTGTGTTTGGGAATTGGGATACGGAGTCACCTAGTGCAG” belongs 12600 fluorescence intensity (a.u.); to “AGTAGTCTCCGTCTTCGTCCTCTTCCTTCTTGTTTAATAACGGAGTCACCTAGTGCAG”, 8930 fluorescence intensity (a.u.).
As for “CACCGTGTCGCTCTCTCTCGTCGTCTCCGCCTCCGGCTTCCGGAGTCACCTAGTGCAG”, the binding signal is 19600 fluorescence intensity (a.u.).
Turning to “CTAGGACATCATTTTGTTTGTCGTGTGTGCGCAACTGTTTCGGAGTCACCTAGTGCAG”, the binding signal was 8160 fluorescence intensity (a.u.).
To “ATGGGTTGGGACTGTCCTGGTGCGCGATTACTAACGTGGACGGAGTCACCTAGTGCAG” belongs 8790 fluorescence intensity (a.u.); to “CGAAATGTTTGACGTCGTTGACTTTTTAGCACATGTTTAACGGAGTCACCTAGTGCAG”, 22800 fluorescence intensity (a.u.).
To “TTTTTTTTCTGTTAGTACTGTTTTTGGTCCAAACATCTTTCGGAGTCACCTAGTGCAG” belongs 8180 fluorescence intensity (a.u.).
Turning to “TGATCGCTCGCCGCCGCGGCCGCTCTCCCGCCGGCGCCGCCGGAGTCACCTAGTGCAG”, the binding signal was 9560 fluorescence intensity (a.u.).
The value for “GCGCCGTCCCTTCGGGCCCACAAGCCGTCCACCCACTTCCCGGAGTCACCTAGTGCAG” was 11300 fluorescence intensity (a.u.); that for “TTGTACACTTATGATTTCCTATTTTTGCATATGATTTTGTCGGAGTCACCTAGTGCAG” was 8050 fluorescence intensity (a.u.); that for “CGCTCATCTATTTCTTTGTAGTACAACGCAGGCGCTCACACGGAGTCACCTAGTGCAG” was 8090 fluorescence intensity (a.u.).
For the sequence “TCGATTCCGGCGTGCGAATTCCTCCACCTCGCCGCCGCCGCGGAGTCACCTAGTGCAG”, the binding signal is 8810 fluorescence intensity (a.u.).
To “TACATCCCTTGCCATCTCCATCGCCGGCTTCCTCGCCATTCGGAGTCACCTAGTGCAG” belongs 17100 fluorescence intensity (a.u.); to “TTTTCATTGTGTTGTAGCCAACAGCCACATTGTTTTCTTTCGGAGTCACCTAGTGCAG”, 8080 fluorescence intensity (a.u.); to “CGACGGGAGAGGAGGAGCCGGTGGGCGGGGTGGGGCCCACCGGAGTCACCTAGTGCAG”, 11000 fluorescence intensity (a.u.).
The value for “CTCGATTGCGTGTTGTAGATTTTGTGTTTTTGTTCTTGCGCGGAGTCACCTAGTGCAG” was 8030 fluorescence intensity (a.u.); that for “GGTTTGGTTGGGGTTTAGGTCTCGGGGCGGCGCGGAGGCGCGGAGTCACCTAGTGCAG” was 17700 fluorescence intensity (a.u.).
The value for “CTGTTTAGATCTCCTAGCAACATTTTACACTCTCTTGCATCGGAGTCACCTAGTGCAG” was 8740 fluorescence intensity (a.u.); that for “CACTCCACCATTGTCATCTTTACTATCGGTAATTGTTGATCGGAGTCACCTAGTGCAG” was 8440 fluorescence intensity (a.u.).
In the case of “GCTTCTCCATCTCGCATCTGCTGCCTCCTAATTTGCTTCGCGGAGTCACCTAGTGCAG”, the binding signal was 10000 fluorescence intensity (a.u.).
The value for “GATTAGGGTTGTTGCCGGGGTTTGTTTGGTGTTGCGGCGGCGGAGTCACCTAGTGCAG” was 8510 fluorescence intensity (a.u.); that for “TTGCCTTGCCAGTCAGTGCTCGAGTTCGTCTCGCTCTCCGCGGAGTCACCTAGTGCAG” was 8730 fluorescence intensity (a.u.).
To “GGGTTGGTGGGCCTGATGGGCTTGGTTTTAGGGTTTCGTGCGGAGTCACCTAGTGCAG” belongs 9510 fluorescence intensity (a.u.); to “GCTCCACCTACTCCGCTCCCCTCTGCTCGGCTGCTCCCATCGGAGTCACCTAGTGCAG”, 8470 fluorescence intensity (a.u.); to “AACGGTCAAATATGTGCTAAAAAGTCAACGGTGTCAAATACGGAGTCACCTAGTGCAG”, 11300 fluorescence intensity (a.u.).
The value for “GAGGAGAGCAGAACAGAACAAGAGGAGGAGAACAAAAAAACGGAGTCACCTAGTGCAG” was 8230 fluorescence intensity (a.u.); that for “CCTCCTTTTGACTCAGCAAGTCAATTGTGGTCAACCTGCCCGGAGTCACCTAGTGCAG” was 8970 fluorescence intensity (a.u.); that for “CCCGCACCGCAACACGCACACCCACGCGCACGCACAAACCCGGAGTCACCTAGTGCAG” was 8060 fluorescence intensity (a.u.).
With “TCCTTAGCTTCCTTCTGTCGACTTGTCTATTCTTTTTTTCCGGAGTCACCTAGTGCAG”, the binding signal was 17700 fluorescence intensity (a.u.).
To “CATCCCAATTTTCTGGCCACACTTGCATCCCTCTGCCGCCCGGAGTCACCTAGTGCAG” belongs 10800 fluorescence intensity (a.u.).
With “CCCGTTGACCCAAATTTTCGTTCTCCTCACCGAGTATAGTCGGAGTCACCTAGTGCAG”, the binding signal was 17200 fluorescence intensity (a.u.).
The value for “TTTTTTTAAAATTTGCATGTTTTTTGGTCGTGTAAAATTTCGGAGTCACCTAGTGCAG” was 8290 fluorescence intensity (a.u.).
The value for “CCCGCAGATTGGATTGGATTGGGTTGGATTGGATTGGATGCGGAGTCACCTAGTGCAG” was 10300 fluorescence intensity (a.u.).
“TGGTGGCGGCGGTGGCAGTGGTGGTGTTGGGATTGGGGTACGGAGTCACCTAGTGCAG”: the binding signal is 9230 fluorescence intensity (a.u.).
The value for “TTGACCTTTTTAAAACATTTTTGACCGTTCGTCTTATTCACGGAGTCACCTAGTGCAG” was 10600 fluorescence intensity (a.u.).
